T1: USP38, Q8NB14
T1 chain: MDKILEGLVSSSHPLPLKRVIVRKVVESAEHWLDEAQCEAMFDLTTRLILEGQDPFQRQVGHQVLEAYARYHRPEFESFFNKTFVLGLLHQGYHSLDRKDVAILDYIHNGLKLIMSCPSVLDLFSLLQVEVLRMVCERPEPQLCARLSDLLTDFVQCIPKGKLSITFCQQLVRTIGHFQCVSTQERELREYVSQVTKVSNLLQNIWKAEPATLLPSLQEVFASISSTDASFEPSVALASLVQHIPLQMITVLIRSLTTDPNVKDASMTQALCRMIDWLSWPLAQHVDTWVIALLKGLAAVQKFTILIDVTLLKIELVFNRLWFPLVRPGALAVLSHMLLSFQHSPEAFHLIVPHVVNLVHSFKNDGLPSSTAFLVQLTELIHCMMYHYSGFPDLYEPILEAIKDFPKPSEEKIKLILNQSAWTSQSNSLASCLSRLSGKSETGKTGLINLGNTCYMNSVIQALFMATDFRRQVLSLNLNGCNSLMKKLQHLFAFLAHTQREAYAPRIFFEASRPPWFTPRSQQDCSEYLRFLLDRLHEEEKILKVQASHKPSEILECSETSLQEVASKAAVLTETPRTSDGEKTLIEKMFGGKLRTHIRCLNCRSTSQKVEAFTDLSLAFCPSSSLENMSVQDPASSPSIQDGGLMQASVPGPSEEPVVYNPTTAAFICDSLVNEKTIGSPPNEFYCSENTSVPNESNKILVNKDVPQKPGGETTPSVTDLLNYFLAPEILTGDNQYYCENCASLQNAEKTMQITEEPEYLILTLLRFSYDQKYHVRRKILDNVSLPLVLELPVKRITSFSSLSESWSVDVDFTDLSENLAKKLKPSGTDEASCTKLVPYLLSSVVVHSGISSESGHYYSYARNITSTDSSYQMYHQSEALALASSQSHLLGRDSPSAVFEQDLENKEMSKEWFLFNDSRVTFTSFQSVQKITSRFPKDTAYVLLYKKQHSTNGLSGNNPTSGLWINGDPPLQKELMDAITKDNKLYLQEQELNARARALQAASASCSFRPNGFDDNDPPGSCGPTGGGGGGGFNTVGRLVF


Biological target: T1, USP38, Q8NB14
Experiment: median log2 fold change of GCK-ALFA target abundance (FLAG IP / Myc IP barcode read proportion) (log2 ratio); each designed protein is fused to an ALFA-tag nanobody in HEK293 cells to bring the named protein to FLAG-tagged glucokinase (GCK); Myc marks an untargeted standard; higher = target protein stabilised (more abundant)
Settings: target protein: 3xFLAG-MCP-GCK-ALFA reporter; HEK293 landing pad (RPLP)
How it was run: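 Binders fused to an ALFA nanobody were recombined as a library into HEK293 landing-pad cells, which were induced with 2 μg mL^−1 doxycycline and then transfected to express a FLAG-tagged target and a Myc-tagged standard. After 48 h, circular RNA barcodes recovered by anti-FLAG and anti-Myc immunoprecipitation of lysates were reverse transcribed, amplified and sequenced. Each binder's target abundance is the median log2 ratio of FLAG to Myc barcode read proportions, from barcodes present at ≥10^−7 in both replicates, binders carrying ≥3 barcodes per replicate, a 10^−6 pseudocount and pooled replicates.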

Binder | median log2 fold change
usp_38_diff_out_13_93_77 (protein) SLEEKAKALLAEIEARAKALLEELEELAERGEITIEEVLERSSALFDEIAAETRAMVAELEAAGKKALAEELKKKVNEIILDATEGIGKILERLAEREAA | -0.0527
usp_38_diff_out_13_93_76 (protein) TLEEKAEALLAEIRKRAEELLKELKKLAEEGKITIEEVLERSSKLFDEIAERTRAMVAELRAAGKEALAERVEKEVNEIILKATEGVGKILEFLAEKEAA | 0.124
usp_38_diff_out_14_2_117 (protein) GEEEIKKATEETLKVLKEAIKKLKELKKRVEEDPSKAAEATEEAFRAWDKAADAVGALNKLLEAHKEHREENKKATKEVNKAITELTEALTELLTAAAEA | -0.0949
usp_38_diff_out_14_2_100 (protein) GEEELKAATDATLKTLDAAIKEAKELKKEVEEDPSKAEEARKRLFEAWDKAADAVGALAKLMEEHKELRELNKEAVEKVNKRITELTKVALEALELAAKA | -0.611
usp_38_diff_out_14_2_105 (protein) GEEEIKKATDKTLKKLEEATKKFKELKEKVKKDPSLAEEARKEAFKAWDEAGDAVGALAKLIEENKEHRATNKEATEKVNKALTEYTKAVLELLEEIAEA | -0.792
usp_38_diff_out_13_93_70 (protein) SAEEKIKKLIEETKEKAKKKLEEMEEKVEAGELDVEEVLEEYSELMKYIVETHNEIEKLAKENGLEELLKEANKEFNELINETTEKVTEMLEKVAERQLA | -0.785
usp_38_diff_out_14_2_109 (protein) KEEELKKKKEETLKKLDEAIKKAKELKEEVKKDPSKKEEAFKELFEKHDEAADAVGELNKLILENKELRELNKEVTEEVNKKITEYTEAVLEALEEIAEA | -0.1
usp_38_diff_out_14_2_116 (protein) AVEEIKAATDATLATLAAATAALAELKKRVEADPSLAEEARAEAFAAWDAAADAVGALNRLMEANREHRAERKEATAKINAALTTLTAALTETLEAAAAA | -0.132
usp_38_diff_out_14_2_119 (protein) AKAEIAKATAATLATLAAAIKKAKELTKKVKADPSLKEKARAELDKAWDAAGDAVGALNTLLLANKDLKAENKKATAATNAAITELTKTYTEALEAIEEA | -0.186
usp_38_diff_out_14_2_101 (protein) AEEEIKKKKEETLKKLEEGIERLKKLKEEVKKDPSLAEKARKEAFEIHDEVADKVGELHKLILKNPELKELNKKAIKEVNEKLTEFTEALLEALEEAAAA | 0.0029
usp_38_diff_out_14_2_102 (protein) AEAEIEKATEETLAVLEEAIKKFEELEKEVEEDPSKAEEAFERILEEWDRAADAVGALARLLEAHPEVRETRKKAVAEVNEALTRLTEKATRALEKAAEA | -0.0129
usp_38_diff_out_14_2_114 (protein) GEAEIKAATAETLAVLEEAIKKLKELTERVKADPSKAEEARKEAFEAWDKAADAVGALRKLMEAHREHRAEIKEATAKVNEAITKLTEALTETLELAAEA | -0.239
usp_38_diff_out_13_93_75 (protein) SLEDEAAALLAEIRAEAEALAAELEALAEAGKITIEEVLERTSALVDRIAERTRAMVARLRAAGLEALARRLEEEVNRILLDLTERVGRILERLAEREAA | 0.213
usp_38_diff_out_14_2_122 (protein) AEAELEAAAAATKATLEDAIKRVKELLEEVKKDPSKAEEALKELRRLWDEAADAVGALARLMEAHRELRALRKRITAEVNALITEFTEAVLELLEEIAEA | -0.56
usp_38_diff_out_14_2_104 (protein) AKATIEAATAAALKAIDDGKKRLEELTKKVKEDPSKAEEAREEILAVWDEVGDAVGALAATLRANPAERATNKAATAEVNKALTEFTKKALEALEVAEEA | 0.0445
usp_38_diff_out_14_2_113 (protein) AEEELKKAAEKTLKVLDEAIKNLKALKKKVEADPSKAEEATKEAFAAWDKAADAVGELNKLIEANREHRAERKEVTEKVNKKITELTDALTELLTAAAEA | -0.258

Binder | median log2 fold change
usp_38_diff_out_14_2_107 (protein) AKEEIKKKTEETLKALDEAIKAAKKLKEEVKKDPSLAEKARKELFKLWDEVGDKVGELAKLLEENKEERETNKEAVEKVNEALTKFTKAVLEALEEIEKA | -0.442
usp_38_diff_out_14_2_112 (protein) AKEELEKKKEETLKTLEEAIKKAKELKKEVEKDPSKKEEAFKELRKKHDEAADKVGELNKLILENKELRELNKKVTEEVNEKIKEYTEAVLEALEKIAEA | 0.0138
usp_38_diff_out_14_2_115 (protein) AVEELKKKTEETLKVLDEAIKKLKELTERVKKDPSTAEEAVKEAFKAWDKAADAVGELNKLILANREHRAENKEATKKVNEKITELTKALTEALTLAAEA | -0.246
usp_38_diff_out_14_2_120 (protein) AVEEIKKATDDTLAKLDAAIAAAKALTAQVKADPSLKEQARAALNAAWDAAGDAVGALNKLLEANKEEKATNKEATAKTNAAITELTAAVLDALTTIEEA | -0.172
usp_38_diff_out_14_2_121 (protein) AKEELEKATKKALETLDKALEEAKRLKEEVKKDPSKAEEAFKRLREAWDKAADAVGELNKLMLEHKEEKETIKEATEKVNKKITELTKATLEALEEAAKA | -0.64
usp_38_diff_out_14_2_110 (protein) AEEKLKKATKETLATLKEAIKLAKELKKEVKKDPSKKEEARKKLFEAHDKAADAVGKLAKLIEENKELRELNKKATKEVDKAITEYTKAALEALEEIEKA | -0.599
usp_38_diff_out_13_93_74 (protein) DLEARVEALLAAQEAEADALAAELAARAAAGEITVEEILERSSALADRIAEETRRAVAELEAAGEAALARRLRERTAEILLRLTERVGAILEELAAREAA | 0.136
usp_38_diff_out_13_93_71 (protein) STEEEIERLVEEAEERARRELEEMREEVEAGKLNVEEVLERSSELFRWLVEKYNEIKKLAKEAGLEELLKEAEERFNELINKATEEVTEMLEKVAERELA | -0.429
usp_38_diff_out_14_2_111 (protein) AKEELEKATKETLEVLKEATKLAKELKEEVKKDPSKAEEARKKLFEAHDKAGDAVGELNKLILENKELRELNKKATEEVNKAITEYTKATLEALETIAEA | -0.197
usp_38_diff_out_14_2_79 (protein) MEEKAKEVLKKLEEKTKEVKKVTEELEKALSGSKEEIEKAVEKAFKVLDEAGKVSAEAEEVRRENPKFRAEFKKAFKELDKELSKLSKAILEALEKIAEL | -0.624
usp_38_diff_out_14_2_106 (protein) GEEEIKKATEETLKAIKEAIEKAKELKEKVKKDPSLAEEARKELFEAHDKVGDKVGALAKLIEEHKEYRETNKKAVKEVNEALKEYTEAVLELLEEIAEA | -0.23
usp_38_diff_out_14_2_78 (protein) MEEKVKKLKEEIEKLLEEAKKLLEEAKKLLKEGDELAEEVLEKLDKAFDKLGELAKLLRELRELDPSQRAFVKEMTKKANELIDELTELRTEALLILAER | 0.219
usp_38_diff_out_13_93_72 (protein) SAEEEIEKILKEVEEEAEKELEELEKEVAAGRLTVEEVLRRAGELFSYIVKKHQEIEKIAKENGLEALLKEATEKVNELINKVTERVTAMLERVAARQLA | -0.469
usp_38_diff_out_14_2_118 (protein) GEEELKEKKKATLATLDDAIAKAKALEAAVKADPSIAEQARAELRKAWDAAADAVGELERLIREHPEHRELNKEAIKEVNEKLTELTEALLAALQTIAEA | -0.0211
usp_38_diff_out_13_93_73 (protein) DPAEELRREAEELIEELRRRTDELVARLEAGEITIEEALARFSELMDEAAERLRELIARAEALGLEALAREIRRRVLEAMVEATERLGAALERAAEREAA | -0.395
usp_38_diff_out_14_2_108 (protein) AADKIKAATDATLAALEAAIAKAKELKERVKKDPSLAEEARKELFEAWDAVGDKVGALAKLLEENKAERATNKKATAEVNKALTEYTKAVLEALEEIAKA | -0.78
